In publication PMC5540273 (PLoS ONE, 2017):

Tested on: AURKA
Settings: concentration: 1 μM, replicates: in singlicate; n = 1
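Also: KINOMEscan kinase panel screen.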

| SMILES | %Inh [%] |
| --- | --- |
| N#Cc1ccc(Oc2ccc(Nc3ncnc4cc[nH]c34)cc2Cl)cc1 | 11 |
| Cc1cc(N2CCC(NS(=O)(=O)c3ccc(F)cc3)CC2)nc(Nc2cccc(C#N)c2)n1.O=C(O)C(F)(F)F [GSK1653537] | 0 |
| O=C(NCCCN1CCCC1=O)c1cnc(NCc2cc(Cl)ccc2Cl)nc1NC1CCNCC1 | 0 |
| c1ccc(-c2ccc3c(-c4ccnc(Nc5ccc6c(c5)OCCO6)n4)cnn3n2)cc1 [GW818941] | 0 |
| CNc1nccc(-c2c(-c3ccc(F)cc3)ncn2CCCN2CCOCC2)n1 [SB-222516] | 0 |
| C[C@@H]1CCN(C(=O)CO)C[C@@H]1N(C)c1ncnc2[nH]ccc12 | 0 |
| Cn1ccc2ncnc(Oc3ccc(NC(=O)Nc4cccnc4)c(Cl)c3)c21 | 18 |
| O=C(c1ccc(-c2cc(-c3c[nH]nc3-c3ccccn3)ccn2)cc1)N1CCCC1 [GW792479] | 0 |
| O=C(Nc1n[nH]c2nc(-c3ccco3)c(Br)cc12)c1ccc(CN2CCCC2)cc1.O=C(O)[C@H](O)[C@@H](O)C(=O)O [SB-742352] | 0 |
| Nc1n[nH]c2nnc(-c3ccccc3)cc12 [SB-517389] | 13 |
| Oc1ccc2ncnc(Nc3ccc(OCc4ccccc4)cc3)c2c1 [GI262866] | 0 |
| O=C(CCO)NCCn1ccc2ncnc(Nc3ccc(Oc4cccc(C(F)(F)F)c4)c(Cl)c3)c21 | 0 |
| Nc1nc(-c2cccnc2)c(-c2ccnc3ccccc23)s1 [GW684083] | 0 |
| COc1ccc(Nc2nccc(N3CCC(NC(=O)c4cccc(NC(C)=O)c4)C3)n2)cc1 (centres unmarked) [GSK1379732] | 16 |
| CC(=O)Nc1n[nH]c2ncc(-c3ccccc3)cc12 [SB-548492] | 16 |
| COc1ccc(Nc2nccc(N3CCC(NC(=O)Nc4ccc5c(c4)OCO5)C3)n2)cc1 (centres unmarked) [GSK1379745] | 6 |
| CCCc1ccc(S(=O)(=O)NC2CCN(c3ccnc(Nc4ccc(OC)cc4)n3)C2)cc1 (centres unmarked) [GSK1379737] | 0 |
| Nc1nccc2scc(-c3ccc4c(c3)CCN4C(=O)Cc3cc(F)ccc3F)c12 [GSK2587663] | 0 |

| SMILES | %Inh [%] |
| --- | --- |
| CS(=O)(=O)CCNCc1nc(-c2ccc3ncnc(Nc4ccc(OCc5cccc(F)c5)c(Cl)c4)c3c2)cs1.Cl [GW583340] | 5 |
| COc1ccc(NC(=O)Nc2ccc(C)c(-c3ccc(C(=O)Nc4ccncc4)cc3)c2)cc1 [GSK1398475] | 4 |
| FC(F)(F)c1cc(Nc2nccc(-c3c(-c4ccc(Cl)cc4)nn4ncccc34)n2)ccc1Cl [GW829351] | 5 |
| Cl.Cl.c1ccc(-c2cc3ccncc3cc2OC2CCNCC2)cc1 [GSK1122999] | 17 |
| Nc1nc(-c2ccc3c(N)n[nH]c3c2)cc(N2CCCCC2)n1 [GSK2228768] | 0 |
| COc1cc2c(Nc3cccc(NC(=O)c4ccccc4)c3)ncnc2cc1OCCCN1CCOCC1 [GSK223810] | 25 |
| Clc1cccc(-c2nc(Nc3ccncc3)c3ccccc3n2)c1 [GW873004] | 0 |
| CSc1ccc(NC2=C(c3ccccc3Cl)C(=O)NC2=O)cc1 [SB-342411] | 21 |
| O=C(Nc1ccccc1F)NC1CCN(c2ccnc(Nc3ccc(F)cc3)n2)C1 (centres unmarked) [GSK1379722] | 0 |
| Cc1ccc(NC(=O)c2cccc(C#N)c2)cc1-c1ccc(C(=O)Nc2ccncc2)cc1 [GSK1398463] | 7 |
| CCc1nc(-c2cccc(C)c2)c(-c2ccnc(NC(=O)c3ccccc3)c2)s1 | 17 |
| Cl.Fc1ccccc1COc1ccc(Nc2ncnc3ccc(-c4nnc(C(F)(F)F)o4)cc23)cc1Cl [GW424170] | 13 |
| Clc1cc(Nc2ncnc3cc[nH]c23)ccc1OCc1ccccn1 | 35 |
| CC(C)N1CCC(n2cnc(-c3ccc(F)cc3)c2-c2ccnc(N)n2)CC1 [SB-223132] | 0 |
| COC(=O)c1cccc(NC(=O)NCCNc2ccnc(Nc3ccc(F)cc3)n2)c1 [GSK1379883] | 21 |
| Cc1ccc(C)c(NC(=O)NCCNc2ccnc(Nc3ccc(F)cc3)n2)c1 [GSK1379878] | 7 |
| CCC(CC)(CC)n1cnc2c(N)ncnc21 [SKF-97620] | 28 |
